Potency and affinity values are given separately.
Columns and labels:
Staphylococcus aureus = conditions: Concentration 32 ug.mL-1; ASSAY_TEST Inhibition of Bacterial Growth; detection method Absorption (OD600); MEDIA CAMHB; plate type 384well; NBS; CORNING #3640; time 18 hr
Escherichia coli = conditions: Concentration 32 ug.mL-1; ASSAY_TEST Inhibition of Bacterial Growth; detection method Absorption (OD600); MEDIA CAMHB; plate type 384well; NBS; CORNING #3640; time 18 hr

Clc1ccc(Cn2c(-c3cscn3)nc3ccccc32)cn1
Inhibition (Staphylococcus aureus): 3.88%
Inhibition (Escherichia coli): -1.48%

Clc1ccc2c(c1)nc(-c1cscn1)n2Cc1ccc(Cl)nc1
Inhibition (Staphylococcus aureus): -10.99%
Inhibition (Escherichia coli): -7.54%

Clc1ccc(Cn2c(-c3cscn3)nc3c(Cl)cccc32)cn1
Inhibition (Staphylococcus aureus): -6.34%
Inhibition (Escherichia coli): -8.9%
